± gives the standard deviation of the averaged measurements. About 5,400 targets were measured; listed, in parts, are those with the largest changes and a random draw of the rest.
Compound: Nc1nc2c(ncn2[C@@H]2O[C@H](COP(=O)(O)OP(=O)(O)OP(=O)(O)O)[C@@H](O)[C@H]2O)c(=O)[nH]1 [guanosine triphosphate]
Test: NP40-soluble protein abundance relative to vehicle (solubility fold change) (ratio); higher = more soluble protein in presence of GTP
Experimental: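 Solubility proteome profiling in Jurkat crude lysate. Lysate was treated with Mg-GTP (0.1-10 mM) for 10 min at room temperature and 3 min at 37 °C, then solubilised with 0.8% NP40 and benzonase, followed by ultracentrifugation. Proteins were quantified by TMT10 LC-MS/MS; the value is the NP40-soluble abundance relative to the NP40-processed vehicle, from 3 independent experiments.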

UniProt Q86V48, sequence (Q86V48 whole entry): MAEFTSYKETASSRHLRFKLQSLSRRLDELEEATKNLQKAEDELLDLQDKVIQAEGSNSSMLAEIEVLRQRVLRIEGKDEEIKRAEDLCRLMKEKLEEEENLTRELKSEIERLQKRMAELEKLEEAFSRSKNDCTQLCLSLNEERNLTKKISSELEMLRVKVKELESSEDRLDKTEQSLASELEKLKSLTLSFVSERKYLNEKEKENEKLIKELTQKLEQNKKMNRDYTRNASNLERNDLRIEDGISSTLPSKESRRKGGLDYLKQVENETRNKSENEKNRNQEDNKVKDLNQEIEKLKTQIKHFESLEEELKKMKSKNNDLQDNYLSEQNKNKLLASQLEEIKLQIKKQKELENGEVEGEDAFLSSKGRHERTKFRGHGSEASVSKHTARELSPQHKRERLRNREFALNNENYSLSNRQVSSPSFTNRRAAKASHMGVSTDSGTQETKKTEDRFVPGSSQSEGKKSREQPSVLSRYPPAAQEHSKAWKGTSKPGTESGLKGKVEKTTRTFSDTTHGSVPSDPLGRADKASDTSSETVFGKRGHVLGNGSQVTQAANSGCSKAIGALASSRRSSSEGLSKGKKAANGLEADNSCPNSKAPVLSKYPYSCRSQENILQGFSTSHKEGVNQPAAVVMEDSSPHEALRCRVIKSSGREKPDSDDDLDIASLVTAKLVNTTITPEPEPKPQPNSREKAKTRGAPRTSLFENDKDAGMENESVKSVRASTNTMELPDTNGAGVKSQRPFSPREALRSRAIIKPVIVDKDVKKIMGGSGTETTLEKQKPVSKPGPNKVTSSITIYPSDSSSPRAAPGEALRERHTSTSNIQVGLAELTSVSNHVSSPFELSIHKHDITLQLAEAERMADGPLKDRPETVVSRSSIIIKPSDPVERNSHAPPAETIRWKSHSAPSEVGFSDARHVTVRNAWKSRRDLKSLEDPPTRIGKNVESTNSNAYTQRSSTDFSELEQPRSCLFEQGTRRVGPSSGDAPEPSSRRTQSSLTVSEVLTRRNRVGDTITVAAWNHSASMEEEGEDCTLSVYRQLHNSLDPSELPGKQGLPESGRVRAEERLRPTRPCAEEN
UniProt P78563, sequence (P78563 whole entry): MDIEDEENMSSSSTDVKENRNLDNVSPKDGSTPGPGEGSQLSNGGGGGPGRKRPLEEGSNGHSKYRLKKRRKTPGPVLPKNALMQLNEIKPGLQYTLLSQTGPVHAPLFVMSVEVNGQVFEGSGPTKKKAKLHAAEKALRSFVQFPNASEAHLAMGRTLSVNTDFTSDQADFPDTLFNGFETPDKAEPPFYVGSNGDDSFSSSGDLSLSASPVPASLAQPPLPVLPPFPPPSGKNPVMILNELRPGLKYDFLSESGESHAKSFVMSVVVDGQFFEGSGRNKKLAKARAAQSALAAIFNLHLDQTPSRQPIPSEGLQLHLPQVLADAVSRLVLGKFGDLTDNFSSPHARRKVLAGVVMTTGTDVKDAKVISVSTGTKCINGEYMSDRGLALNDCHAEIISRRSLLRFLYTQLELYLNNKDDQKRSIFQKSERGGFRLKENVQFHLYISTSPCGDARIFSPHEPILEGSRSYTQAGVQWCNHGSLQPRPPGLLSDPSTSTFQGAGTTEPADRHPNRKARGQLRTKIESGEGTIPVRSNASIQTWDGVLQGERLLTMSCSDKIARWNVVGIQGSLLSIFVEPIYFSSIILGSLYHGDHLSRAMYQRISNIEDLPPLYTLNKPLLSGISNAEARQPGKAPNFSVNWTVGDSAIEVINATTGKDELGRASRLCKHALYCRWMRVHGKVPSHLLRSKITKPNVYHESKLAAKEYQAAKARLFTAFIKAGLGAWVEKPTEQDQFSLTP
UniProt Q13572, sequence (Q13572 whole entry): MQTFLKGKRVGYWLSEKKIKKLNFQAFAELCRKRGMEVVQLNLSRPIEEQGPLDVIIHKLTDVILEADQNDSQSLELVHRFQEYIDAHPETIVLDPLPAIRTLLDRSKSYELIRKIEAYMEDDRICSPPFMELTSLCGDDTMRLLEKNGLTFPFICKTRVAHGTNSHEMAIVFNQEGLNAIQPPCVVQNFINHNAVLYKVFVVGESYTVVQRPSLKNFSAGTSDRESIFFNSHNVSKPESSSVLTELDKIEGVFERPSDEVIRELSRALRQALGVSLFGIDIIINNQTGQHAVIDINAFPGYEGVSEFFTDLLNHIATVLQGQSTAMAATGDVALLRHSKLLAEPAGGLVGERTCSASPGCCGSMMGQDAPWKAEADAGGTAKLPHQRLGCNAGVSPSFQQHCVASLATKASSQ
UniProt P62136, sequence (P62136 whole entry): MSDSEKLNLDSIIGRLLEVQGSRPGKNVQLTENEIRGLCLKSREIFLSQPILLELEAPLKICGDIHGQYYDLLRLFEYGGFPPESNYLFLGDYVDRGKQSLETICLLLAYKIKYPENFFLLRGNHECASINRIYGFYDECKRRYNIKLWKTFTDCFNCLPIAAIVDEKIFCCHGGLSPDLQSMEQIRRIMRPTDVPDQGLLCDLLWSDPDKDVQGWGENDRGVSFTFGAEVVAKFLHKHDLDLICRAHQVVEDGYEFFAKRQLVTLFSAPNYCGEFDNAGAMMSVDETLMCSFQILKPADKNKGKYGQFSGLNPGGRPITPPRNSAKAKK
UniProt Q7KZN9, sequence (Q7KZN9 whole entry): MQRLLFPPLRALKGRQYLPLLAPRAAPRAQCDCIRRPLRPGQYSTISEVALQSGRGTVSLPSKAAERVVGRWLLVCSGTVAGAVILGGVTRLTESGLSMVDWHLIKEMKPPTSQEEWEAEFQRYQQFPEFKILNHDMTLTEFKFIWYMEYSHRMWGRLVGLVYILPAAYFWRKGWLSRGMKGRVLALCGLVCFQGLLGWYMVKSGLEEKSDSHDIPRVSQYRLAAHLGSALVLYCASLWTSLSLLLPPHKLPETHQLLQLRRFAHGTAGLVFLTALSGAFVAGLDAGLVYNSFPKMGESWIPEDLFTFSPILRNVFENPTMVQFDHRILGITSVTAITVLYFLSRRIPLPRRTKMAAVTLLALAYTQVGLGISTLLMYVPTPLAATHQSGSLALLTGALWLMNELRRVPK

Target	NP40-soluble protein abundance (concentration: 0.1mM)	NP40-soluble protein abundance (concentration: 0.5mM)	NP40-soluble protein abundance (concentration: 1mM)	NP40-soluble protein abundance (concentration: 2mM)	NP40-soluble protein abundance (concentration: 4mM)	NP40-soluble protein abundance (concentration: 6mM)	NP40-soluble protein abundance (concentration: 8mM)	NP40-soluble protein abundance (concentration: 10mM)
UniProt Q86V48|Q86V48-2|Q86V48-3	0.953 ± 0.056	0.967 ± 0.042	1.01 ± 0.051	0.99 ± 0.097	1.03 ± 0.088	1.08 ± 0.081	1.17 ± 0.1	1.2 ± 0.11
UniProt P78563|P78563-2|P78563-3|P78563-4|P78563-5|P78563-6	1.05 ± 0.12	1.03 ± 0.13	1.007 ± 0.0033	1.07 ± 0.053	1.11 ± 0.044	1.16 ± 0.062	1.15 ± 0.031	1.16 ± 0.1
PPP1CA (UniProt P62136)	0.894 ± 0.12	0.92 ± 0.12	0.861 ± 0.081	0.834 ± 0.072	0.855 ± 0.083	0.853 ± 0.056	0.837 ± 0.098	0.828 ± 0.092
ITPK1 (UniProt Q13572)	0.997 ± 0.085	0.965 ± 0.064	0.904 ± 0.095	0.981 ± 0.077	0.981 ± 0.15	0.943 ± 0.18	0.924 ± 0.13	0.953 ± 0.09
UniProt Q7KZN9|Q7KZN9-2	1.07 ± 0.024	1.05 ± 0.11	0.98 ± 0.035	0.961 ± 0.022	0.939 ± 0.052	0.924 ± 0.037	0.907 ± 0.029	0.931 ± 0.042
